# Only some compounds are listed: those with a hit (about 11% of all), similar ones and a draw of the others.
# VACV mCherry inh: vaccinia inhibition (mCherry reporter); Vaccinia virus mCherry reporter infection, fluorescence; Potency, µM (highest dose often 36.5 µM), most hits filed as inhibitors; 310,000 tested, 0.63% active; calls by dose curve; tested in A549 cells; also: nearly all actives have a fitted effect of over 35% in size
# HCV inhibitor: HCV inhibition | Potency, µM (series often up to 41.8 µM), most hits filed as inhibitors | AID 651820 | 340,000 tested, 3.4% active | Huh7.5.1 HCVcc-Cre infection, luciferase reporter, 44 h
#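 HCVcc-Cre virus at an moi near 0.5 was added right after compound to cells cultured 4 h from seeding (1,000 cells/well). Luciferase activity was determined 44 h later, 15 min after substrate addition at RT.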
# Pf growth 96h: P. falciparum growth inhibition at 96 hour, primary screen for plastid delayed-death inhibitors; Potency, µM (doses to about 28.7 µM), actives largely listed as inhibitors; P. falciparum luciferase reporter growth, 96 h; 320,000 tested, 6.9% active; AID 504834
#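 Luminescence readout: decreased luciferase signal marks inhibited growth of reporter-expressing P. falciparum in infected red cells (2% hematocrit, 0.05% parasitemia final), exposed to compound two generations (96 h, 37 C, 5% CO2).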
# Vaccinia Venus: vaccinia inhibition (Venus reporter). Vaccinia virus Venus reporter expression, fluorescence. Potency, µM (top dose mostly 36.5 µM), most hits filed as inhibitors. 330,000 tested, 0.46% active; calls by dose curve; tested in A549 cells; also: nearly all actives have a fitted effect of over 30% in size
# Pf growth 48h: inhibits P. falciparum growth in the first generation, 48 h; Potency, µM (top dose mostly 28.7 µM), most hits filed as inhibitors; 310,000 tested, 5.9% active; P. falciparum luciferase growth in erythrocytes, 48 h
#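 Here the parasites carry a stable luciferase gene and grow inside erythrocytes in Albumax-based RPMI medium with compound for one erythrocytic cycle. Activity is scored as loss of luminescent signal.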
# NS1 inh: influenza NS1 inhibition | Potency, µM (highest dose often 46.1 µM) | 270,000 tested, 0.4% active | AID 2326; calls by dose curve; also: actives are rising curves; nearly all actives have a fitted effect of over 50% in size
#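 In this qHTS, NS1 from influenza A is expressed in budding yeast, where it slows growth. Cells are switched from glucose to 2% galactose medium (pH 6.0, -URA), treated with compound, and growth recovery is read at OD600.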
# Numbers stand for hits; n = inactive; u = inconclusive; x = not tested or not shown; ! = not active in a repeat. Unless noted, calls follow the shape of the dose curve; as a rule, active = well fitted inhibition curve with a large enough effect; inconclusive = small, poorly fitted or top-dose-only effect, or another doubt; inactive = no such curve, though single readings can be large or run the other way.
SMILES,VACV mCherry inh,HCV inhibitor,Pf growth 96h,Vaccinia Venus,Pf growth 48h,NS1 inh
CCCNc1c(NC(=O)COc2ccc(Cl)cc2)c(=O)oc2ccccc12,x,n,u,x,0.066µM,n
CC(=O)N1c2ccc(C)cc2Sc2c1ccc1ccccc21,n,n,x,n,x,x
CCc1nn(C(C)C(=O)NC2CCCCCC2)c(=O)c2cc3occc3n12 (configuration not stated),n,10µM,n,n,n,n
COc1ccc(-c2noc(CN(C(C)C)S(=O)(=O)c3ccc(Br)cc3)n2)cc1,n,x,x,n,x,x
Cc1nc(SCC(=O)c2c(C)[nH]c3ccccc23)c2c(=O)n(C)c(=O)n(CC(C)C)c2n1,x,x,u,x,n,u
Cc1cc(C)c(NC(=O)CSc2nc(COc3ccccc3)nc3ccccc23)c(C)c1,11µM,n,u,u,n,n
CN1C(=O)[C@@H]2[C@@H]3C[C@@H]([C@H]4ON=C(c5ccc(Cl)cc5Cl)[C@@H]34)[C@@H]2C1=O,n,n,n,u,n,n
CCN(CC)c1ncnc2c1ncn2[C@H]1CN(Cc2cccnc2)C[C@@H](CO)O1,n,x,x,n,x,x
COc1ccc(/C=N/NC(=O)COc2cccc3ccccc23)c(C(=O)O)c1OC,n,n,u,n,n,u
C=C(C)COc1ccc2c(CC)cc(=O)oc2c1C,n,11µM,n,n,n,n
CCCNC(=O)N1CCN(S(=O)(=O)c2ccc(C)c(C)c2)CC1,x,n,x,x,x,n
CC(C)C[C@H](NC(=O)c1nc[nH]c1C(=O)NCC(=O)OCc1ccccc1)C(=O)OCc1ccccc1,n,n,u,n,4.7µM,u
CN(C)Cc1ccccc1-c1ccc2ncnc(NCc3cccs3)c2c1,n,x,x,n,x,x
C=C(Cl)COc1ccc2c(CCC)cc(=O)oc2c1,x,10µM,u,n,x,n
Cc1cccc(CCNC(=O)c2cc(S(=O)(=O)N3CCCC3)cn2C)c1,n,8.91µM,n,n,n,n
CCOC(=O)c1c(-c2ccccc2)oc2ccc(N(C(C)=O)S(=O)(=O)c3cc(C)ccc3C)cc12,n,x,x,n,x,x
O=C(Nc1ccc(-c2csc(Nc3cccc(C(F)(F)F)c3)n2)cc1)c1ccccc1,u,u,u,u,u,n
COc1ccc2nc3c(cc2c1)c(NC(=O)CC(C)C)nn3CC(C)C,x,n,u,x,5.2µM,n
O=C(CCc1ccccc1)NC(NC(=S)Nc1ccc(Cl)cc1)C(Cl)(Cl)Cl (configuration not stated),u,n,u,u,x,n
N#CC(C#N)=C1C=CC=CN1/C(=C\c1ccco1)C(=O)c1ccc(Cl)cc1,u,u,u,28µM,u,n
COc1ccc(OC2C(=O)N(CCc3ccc(OC)c(OC)c3)C2c2ccc3c(c2)OCO3)cc1 (configuration not stated),n,u,u,n,u,n
CN(CCC#N)CC(=O)Nc1ccc(NC(=O)CN(C)CCC#N)cc1,n,n,n,n,n,n
C/C(CC(=O)Nc1ccccc1Br)=N\NC(=O)C(=O)N1CCCC1,n,n,10µM,n,n,n
O=C(Nc1ccccc1Cl)c1ccc2ccccc2c1,x,n,u,x,n,n
CCOC(=O)C1CCN(C(=O)c2ccccc2N(C)S(C)(=O)=O)CC1,x,n,n,x,n,n
SMILES,VACV mCherry inh,HCV inhibitor,Pf growth 96h,Vaccinia Venus,Pf growth 48h,NS1 inh
O=[N+]([O-])c1ccc2c(OCc3nnc(-c4ccccc4Br)o3)ncnc2c1,n,n,9.3µM,n,u,n
CN(C)CC(CCC(CN(C)C)C(=O)c1ccccc1)C(=O)c1ccccc1 (configuration not stated),u,u,13.1µM,11.2µM,6.57µM,n
C/C(=N\NC(=O)c1cc(-c2cccnc2)nc2ccccc12)c1ccccc1O,u,4µM,u,u,6.6µM,n
CC(C)(C)NC(=O)COc1ccc(CNCc2cccnc2)cc1,n,n,n,n,n,n
Cc1cc(Nc2ccc(F)cc2)n2c(nc3ccccc32)c1C#N,n,x,x,n,x,x
NC(CSCc1ccccc1)C(=O)Nc1ccc([N+](=O)[O-])cc1 (configuration not stated),n,x,x,n,x,x
Cc1ccc(OCC(=O)N/N=C\c2c(C)n(C)c3ccccc23)c([N+](=O)[O-])c1,x,15.8µM,u,x,u,n
COc1ccccc1NS(=O)(=O)c1cc(NC(=O)c2cccc(S(=O)(=O)N(C)C)c2)ccc1N1CCOCC1,n,u,1.5µM,n,2.3µM,x
COCC(=O)n1nc(-c2ccc(Cl)cc2)nc1NCc1ccc(F)cc1,x,u,2.94µM,x,x,n
O=[N+]([O-])c1cc(S(=O)(=O)N2CCCCCC2)ccc1F,u,u,u,14.1µM,n,n
CCCCOc1ccc(S(=O)(=O)Nc2ccc(-c3ccc(N4CCCCC4)nn3)cc2)cc1,n,x,x,n,x,x
Cc1cc(N)n2nc(C)c(-c3ccc(Cl)cc3)c2n1,u,11µM,n,u,u,n
CC1=NN(c2ccccc2)C(=O)/C1=C\c1cc(C)n(C)c1C,n,n,9.28µM,n,u,n
COc1ccccc1NS(=O)(=O)c1cc(NC(=O)c2ccc(NC(C)=O)cc2)ccc1N1CCOCC1,n,u,x,n,x,x
N=C1S/C(=C\c2cccc3ccccc23)C(=O)N1c1ccc(F)cc1,n,u,n,n,11.7µM,n
COc1cccc(OCc2cc(C3Nc4ccccc4C(=O)N3Cc3ccco3)ccc2OC)c1 (configuration not stated),n,u,n,n,8.3µM,n
Cc1ccc2cc(-c3noc(C4CCCO4)n3)c(=O)[nH]c2c1 (configuration not stated),n,n,u,n,x,n
O=C(CN1C(=O)NC2(CCc3ccccc32)C1=O)NCc1ccccc1Cl (configuration not stated),x,n,n,x,u,x
CNC(=O)NCC12CC3CC(CC(C3)C1)C2,u,n,n,n,n,n
COc1ccc(CCC(=O)N2CCN(c3ccc(OC)cc3)CC2)cc1,n,n,n,n,n,n
CCCn1nc(NC(=O)c2cccs2)c2cc3cc(OC)ccc3nc21,u,10µM,n,n,u,n
COc1ccc(C2C(C(=O)OCC3CCCO3)=C(C)NC3=C2C(=O)CC(c2ccco2)C3)cc1O (configuration not stated),x,n,10µM,x,u,n
CCOC(=O)C(=O)NCC(c1cccs1)S(=O)(=O)c1ccc(F)cc1 (configuration not stated),n,n,11.7µM,n,u,x
CCOc1ccc(CN(C)c2nc(-c3cccnc3)nc3ccccc23)cc1OC,u,u,u,u,12µM,n
